Source: PubChem BioAssay
Only a selection was taken, and hits are over-represented in it overall.
Pf Dd2 growth – Plasmodium falciparum Dd2 growth inhibition | P. falciparum Dd2 growth, SYBR Green, 72 h | Potency, µM (highest dose often 28.9 µM), inactives show top-dose activity, negative = inhibition, most hits filed as inhibitors | hit rate 4.3% among 120,000; active means well fitted inhibition curve with a large enough effect;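 further: plate controls were DMSO vehicle for no effect and reference drug for full effect; nearly all actives have a fitted effect of over 65% in size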
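Infected erythrocytes (Dd2, 0.3% parasitemia, 2.5% hematocrit final) are added to compound in RPMI-1640/Albumax II medium, grown 72 h at 37C in low oxygen, then lysed with saponin/Triton-X containing SYBR Green and read by fluorescence.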
An asterisk follows results filed as active; i = inactive; [ ] = remark or other dose. Potency means the concentration at half of the fitted maximal effect.

SMILES	Pf Dd2 growth
C#CCN(C)Cc1nc(C2(O)CCN(CC3CC3)CC2)cs1	i
CC1=C(C(=O)Nc2ccc(C)cc2)C(c2ccccc2Cl)n2nnnc2N1 (stereo not given)	23%
O=C(c1c(O)cccc1O)N1CCOC(C(F)(F)F)C1 (stereo not given)	-16%
Cc1ccc(-n2nc(C(=O)N3CCN(c4cc(Cl)ccc4C)CC3)c3c4ccccc4n(C)c3c2=O)cc1	6%
O=C1CC2CCN([S+](=O)([O-])c3cccs3)CC2CCN1 (stereo not given)	8%
O=C(CN1C(=O)NC2(CCOCC2)C1=O)Nc1cc(F)cc(F)c1	45%
CC(C)c1noc([C@@H]2C[C@H]3C(=O)NCCCCCCN(C(=O)c4ccco4)[C@H]3C2)n1	-8%
CS(=O)(=O)N1CCCN(C(=O)c2cccs2)CCNC(=O)CC1c1ccccc1 (stereo not given)	15%
O=C(CN1CCOCC1)N1CC2CC(C1)[C@H]1CCCC(=O)N1C2 (stereo not given in full)	-1%
CNC(=O)c1ccc2cncn2c1	-2%[44.1 µM]
O=C(NCc1cccs1)c1ccc2c(c1)n(Cc1cccc(F)c1)c(=O)c1ccnn12	5.6µM*
Cc1ccc2nc(N3CCC(C(=O)N4CCN(c5cccc(C)c5C)CC4)CC3)[nH]c2c1	-7%
COc1cccc(CC(=O)N2CC(Oc3ccc(-c4nc(-c5ccccc5)no4)cc3)C2)c1	11%[5.79 µM]
COC(=O)CNC(=O)C1CCc2nnc(-c3ccccc3OC)n21 (stereo not given)	37%
O=C(c1ccc2c(c1)N(Cc1ccccc1)C(=O)c1ccccc1S2(=O)=O)N1CCCCCC1	4µM*
COC[C@H]1NC(=O)CC[C@H]1C(=O)NCCCc1ccccc1	i
Cc1ccc(-c2c(C(=O)NCc3ccc(F)cc3)oc(=O)c3ccccc23)cc1	15%
CCN(CC)C(=O)CCc1c(C)nn(-c2ccccc2C)c1Oc1cccc(F)c1	-9%
O=C1CCC(CNC(=O)c2nc(-c3ccccc3)cc3[nH]ccc23)N1 (stereo not given)	3%[44.1 µM]
COc1ccc(C)cc1NC(=O)C1CCN(C(=O)c2ncn3c2COC(c2ccc(F)cc2)C3)CC1 (stereo not given)	-16%
Cc1oc(-c2cccc(Cl)c2)nc1CN1CCC(C(=O)NCCCN2CCN(c3ccc(F)cc3)CC2)CC1	5.6µM*
CC1CCCCN1C(=O)CSc1nc(-c2ccccc2)no1 (stereo not given)	10µM*
Cn1cnc(S(=O)(=O)N2CCCCC2c2nc(-c3ccncc3)n[nH]2)c1 (stereo not given)	6%
c1ccc(COc2ccc(CN3CCN(C4CCNC4)CC3)cc2)cc1 (stereo not given)	8.9µM*
COc1cccc(CCC2CCCN(C(=O)c3ccc(OC)o3)C2)c1 (stereo not given)	-15%
SMILES	Pf Dd2 growth
COc1cccc2sc(N(Cc3cccnc3)C(=O)c3ccc(S(=O)(=O)N(C)C)cc3)nc12	-21%
CSc1ccc(CN2C(=O)C3(CCOCC3)CC2c2nnnn2C(C)(C)C)cc1 (stereo not given)	-13%
CC(=O)NC[C@H]1CCN(Cc2ccc3c(c2)CCO3)C[C@H]1N(C)C	-19%
CCOC(=O)C1=C(C)N=C2SC=C(CC(=O)N(C)CC)N2C1c1cccc([N+](=O)[O-])c1 (stereo not given)	-13%
CN1CCN(c2nc3c(c(=O)[nH]2)CCN(Cc2ccc(F)cc2Cl)CC3)CC1	8%[5.79 µM]
CCN(C)C(=O)CCc1c(C)nn(-c2ccccc2)c1Oc1ccccc1F	-4%
COc1cccc(-c2cc3c(=O)n(CCNC(=O)c4ccc(C(C)(C)C)cc4)ccn3n2)c1	1.1µM*
Cc1cn2nc(C(=O)NC3CCCCC3)cc2c(N2CCCC2)n1	10µM*
O=C(NC1CC1)c1cc2n(n1)CCCN(C(=O)c1ccccc1-c1ccccc1)C2	-15%
CCC(=O)NCCC1CCN(C(=O)Nc2ccc(C)c(F)c2)CC1	-18%
O=C(N[C@H]1CO[C@H]2[C@@H]1OC[C@@H]2n1nnnc1Oc1ccc(-n2ccnc2)cc1)N1CCOCC1	-4%
Cc1ncoc1C(=O)N1CCOc2ccc(CCC(N)=O)cc2C1	-6%
O=C1c2c(nc(COc3ccc4c(c3)OCO4)n2Cc2ccccc2)NCCN1Cc1cccc(Cl)c1	-14%
CC(=O)N1CC2(CCN(C3COC3)C2)Cc2ccccc21 (stereo not given)	-9%[44.1 µM]
COc1ccc(-c2noc(-c3nnn4c3COC(c3ccc(F)cc3)C4)n2)c(OC)c1 (stereo not given)	-4%
O=C(NC1CCCC1)c1ccc2c(c1)N(Cc1ccc(C(F)(F)F)cc1)C(=O)c1ccccc1S2	13µM*
O=C(c1ccc(F)c(Cl)c1)N1CCC(c2n[nH]c(=O)n2-c2ccccc2)CC1	-11%
O=C1NCc2ccccc2CC12CCN(Cc1ccncc1Cl)C2 (stereo not given)	10%
COc1ccc(C(=O)N2CCCC2C(=O)Nc2ccccc2Oc2cccnc2)o1 (stereo not given)	-9%
OC1(CN2CCN(Cc3cccc(Cl)c3)CC2)CCCNC1 (stereo not given)	-25%
COc1ccccc1NC(=O)c1sc2nc(C)c(C(=O)Nc3ccc(C)cc3C)c(-c3ccccc3Cl)c2c1N	5.6µM*
CC(C)(C)n1ccc(C(=O)N2CCC3(CCCN(C4CCCC4)C3=O)C2)c1 (stereo not given)	5%
O=c1c2ccccc2n(Cc2c(F)cccc2Cl)c(=O)n1Cc1ccccc1	-2%
CC(=O)N1CCC2(CC1)OC(=O)C(C)=C2C(=O)Nc1ccccc1C(F)(F)F	14%
CCOc1ccccc1NC(=O)Cn1c(N2CCN(c3ccccc3)CC2)nc(C)cc1=O	5.6µM*
SMILES	Pf Dd2 growth
COc1ccc(CNC(=O)NCC23CCC=C2N(C)C(=O)CC3)cc1 (stereo not given)	-17%
O=C(CC1CCCCC1)N1CCC2(CC1)NC(=O)N(c1ccccc1)N2	i
FC(F)(F)c1ccc2nc([C@H]3CCN(C4CCCCC4)C3)[nH]c2c1	7.9µM*
O=C(Cn1ccn2nc(-c3ccccc3)c(CO)c2c1=O)NCCCc1ccccc1	-15%
Cc1cccc(OCc2ccc(-c3nc(C#N)c(N4CCN(c5ccccc5)CC4)o3)o2)c1	10µM*
COc1ccc(C(=O)N2CCCC3(C2)C(=NC2CCCC2)NC(=O)N3c2cccc(OC)c2)cc1 (stereo not given)	8%
O=C(O)COCC(=O)N[C@H]1CCN2C(=O)c3cc(-c4ccccc4)ccc3NC(=O)[C@H]12	-19%[44.1 µM]
O=C(c1cccc(F)c1)N1CCC(c2nc(C3CCOCC3)no2)CC1	-2%
CSc1nc(Nc2ccc(C)cc2C)cc(-c2ccccc2)n1	-28%
CN1CCC(N2CCN(S(=O)(=O)c3cccc(F)c3)CC2)C1=O (stereo not given)	9%
COC[C@]1(O)CCN(C(=O)c2ccc3c(c2)CCC3)CC1(C)C	-9%
Cc1ccc(OCC(=O)NCCC2CCN(C(=O)Nc3ccc(F)cc3)CC2)cc1	13µM*
CCCN1C(=O)c2[nH]nc(-c3ccc(F)cc3)c2C1c1ccc(O)c(OCC)c1 (stereo not given)	i
CN1CC(=O)N(C2CCCNCC2)Cc2c(NCc3cccs3)ncnc21 (stereo not given)	-10%
O=C(Nc1ccc(-c2nnc3n2CCCC3)cc1)Nc1cccc(Cl)c1	-8%
O=C1CCSC2(C(=O)N(Cc3ccc(F)cc3)c3ccccc32)N1c1ccc(F)c(F)c1 (stereo not given)	-6%
